The source made the active and inactive calls. The calls were made as follows: active = hit-call score of the fitted dose curve at least 0.9, where 1 is the maximum; inactive = score below 0.9.

Read-out in the experiment: TIMP metallopeptidase inhibitor 1 (TIMP1), TIMP1 (gene 7076)
Kind of experiment: BSK_MyoF_TIMP1: BioMAP Diversity Plus: MyoF Assay for TIMP metallopeptidase inhibitor 1 (TIMP1) Biomarker Activity (AID 2284269). The conditions noted are these: primary human lung fibroblasts. As for the experimental part:
BSK_MyoF is a cell-based, multiplexed-readout assay that uses lung fibroblasts, […], with measurements taken at 24 hours after chemical dosing in a microplate: 96-well plate.BSK_MyoF_TIMP1 is an assay component measured in the BSK_MyoF assay. It measures TIMP-1 antibody related to regulation of gene expression using ELISA technology.Data from the assay component BSK_MyoF_TIMP1 was analyzed at the endpoint, BSK_MyoF_TIMP1, in the positive analysis fitting direction relative to DMSO as the negative control and baseline of activity. Using a type of binding reporter, gain or loss-of-signal activity can be used to understand protein changes. To generalize the intended target to other relatable targets, this assay endpoint is annotated to the 'protease' intended target family, where the subfamily is 'matrix metalloproteinase'.
The levels of cell surface (or secreted, indicated by the prefix "s") biomarker endpoints were measured by ELISA. Overt cytotoxicity to cells in confluent adherent cultures (all systems other than the BT system) was assessed by measuring total protein levels using sulforhodamine B (SRB) staining in parallel cultures at the time of biomarker measurements, indicated as SRB endpoints. For proliferation assays for adherent cell types, individual cell types are cultured at sub-confluence and relative cell numbers quantified by SRB staining at time points optimized for each system (48 h: 3C and CASM3C systems; 72 h: BT and HDF3CGF systems; 96 h: SAg system). SRB was performed by staining cells with 0.1% SRB after fixation with 10% TCA and reading wells at 560 nm.Viability and proliferation of PBMC (T cells) was quantified by Alamar Blue reduction for the SAg and BT systems. For PBMC viability (referred to as PBMC Cytotoxicity within the assay endpoint names), cells were plated (75,000/well in a 96-well plate) and then chemical samples added for 1 h before addition of activators, SEB and TSST-1 (20 ng/mL final concentration each). Cells were incubated for 90 h. Then, Alamar Blue (20 uL/well) (Invitrogen, Cat DAL1100) was added for 6 h, and the plates were read with a fluorescence microplate reader at 546/580 nm (excitation/emission). For PBMC proliferation, cells were plated and activated as above but incubated for only 16 h prior to addition of Alamar Blue. Plates were read after 6 h.
`Oc1ccc(/C=C/c2cc(O)cc(O)c2)cc1`: the outcome was inactive.

Take `CC1=CC=C(C(C)C)CC1`: the outcome was inactive.

Consider `C=CC(=O)OCCCCCCCC(C)C`, for which the outcome was inactive.

For the compound `C=CCCCCCCCCC=O`, the result was inactive.

In the case of `Clc1cc(Cl)c(Cl)c(Cl)c1Cl`, the result was inactive.

As a reminder, the AC50 is the concentration at which the activity in the assay is half-maximal. For `Oc1c(Cl)cc(Cl)c(Cl)c1Cl`, the AC50 is 33 µM (active).

With `CCc1cccc(C)c1N(C(=O)CS(=O)(=O)O)C(C)COC` (stereo not given), the outcome was inactive.

With `O=C(Cl)c1c(Cl)c(Cl)c(C(=O)Cl)c(Cl)c1Cl`, the outcome was inactive.

In the case of `O=C1CCCCCCCCCCC1`, the result was inactive.

Take `c1ccc2c(c1)[nH]c1ccccc12`: the outcome was inactive.

On to `C=CC(=O)NC(C)(C)C`, for which the result was inactive.

Take `CCNc1nc(NC(C)(C)C)nc(OC)n1`: the result was inactive.

For `CCC1(C)C(=O)N(Cl)C(=O)N1Cl` (stereo not given), the outcome was inactive.

In the case of `CC(C)c1cccc(C(C)C)c1N`, the result was inactive.

On to `CC1(C)CC(O)CC(C)(C)N1[O]`, for which the result was inactive.

As to `C=CC(=O)NCOCCCC`, the result was inactive.

Turning to `COc1ccc(C(=O)/C(Br)=C\C(=O)O)cc1`, the result was inactive.

For the compound `O=C(O)C(F)(F)C(F)(F)C(F)(F)C(F)(F)C(=O)O`, the outcome was inactive.

As to `COc1ccc(C(=O)c2ccccc2)c(O)c1`, the outcome was inactive.

As for `COC(OC)(C(=O)c1ccccc1)c1ccccc1`, the result was inactive.

Take `CC(C)CCCCCOC(=O)CS`: the outcome was inactive.

Regarding `CCCCCCCO`, the result was inactive.

With `CCCCCCCCCCCC(C)=O`, the outcome was inactive.

In the case of `Fc1ccc(Br)cc1`, the result was inactive.

Turning to `O=C(Oc1ccccc1)c1ccccc1C(=O)Oc1ccccc1`, the result was inactive.

`CC(C)[N+](C)(CCOC(=O)C1c2ccccc2Oc2ccccc21)C(C)C`: the result was inactive.

Take `CCCCC1C(=O)N(c2ccccc2)N(c2ccccc2)C1=O`: the result was inactive.

`CCOC(=O)/C=C\C(=O)OCC`: the result was inactive.

As for `CCOC(=O)C1=NOC(c2ccccc2)(c2ccccc2)C1`, the outcome was inactive.

Turning to `CCCCCCC=O`, the result was inactive.

With `CCOC(=O)C1=NN(c2ccc(Cl)cc2Cl)C(C)(C(=O)OCC)C1` (stereo not given), the outcome was inactive.

In the case of `Cc1c(O)cccc1O`, the result was inactive.

As to `Nc1cccc(N)n1`, the result was inactive.

For `CCCCCC1=CCCC1=O`, the result was inactive.

As to `CC=C(C)C(C)=O`, the outcome was inactive.

Take `CC/C=C\C/C=C\C/C=C\CCCCCCCC(=O)OC`: the AC50 is 20 µM (active).

In the case of `CC=C(C)C=CC=C(C)C`, the result was inactive.

Regarding `C[N+](C)(C)CCCNS(=O)(=O)C(F)(F)C(F)(F)C(F)(F)C(F)(F)C(F)(F)C(F)(F)C(F)(F)C(F)(F)F`, the outcome was inactive.

`O=C1CCCCCCCCCCCN1`: the outcome was inactive.

For `CCCCCCOC(=O)CCCCC(=O)OCCCCCC`, the result was inactive.
